Experiment [1] is described as follows: ATG_CRE_CIS: Attagene CIS-FACTORIAL HepG2 Assay for human cAMP Responsive Element (CRE) binding protein 3 (AID 2282926). The settings on record: HepG2 CRE cis-reporter, Attagene multiplexed mRNA; actives raise or lower the signal. A digest of the protocol:
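Endogenous transcription factor activity read via CRE-regulated reporter transcripts in transfected HepG2 cells. After 24 h exposure, RNA was reverse-transcribed, amplified, fluorescently labelled and sized by capillary electrophoresis; gain or loss fitted against DMSO.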

Experiment [2] deals with CCAAT/enhancer-binding protein beta (Homo sapiens) (UniProt P17676). As to the kind of experiment: ATG_C_EBP_CIS: Attagene CIS-FACTORIAL HepG2 Assay for human CCAAT/Enhancer Binding Protein (C/EBP) beta (AID 2282927). The conditions noted are these: HepG2 Attagene cis-factorial transcription factor reporter; actives raise or lower the signal. A digest of the protocol: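 Endogenous transcription factor activity in human liver HepG2 cells is inferred from induction of a CEBPB-linked reporter mRNA. Exposure lasts 24 h; activity is fitted in both directions relative to DMSO.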

Experiment [3] is described as follows: ATG_CMV_CIS: Attagene CIS-FACTORIAL HepG2 Assay for human CMV (Internal Marker) (AID 2282928).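 Also: endpoint acts as a background internal control marker rather than a target.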 The settings on record: HepG2 CMV promoter reporter, transcription factor profiling; actives raise or lower the signal. A digest of the protocol: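 Readout: fluorescent reporter cDNA fragments separated by capillary electrophoresis after RT-PCR and HpaI cut. Cells: HepG2 carrying transfected cis-promoter reporter constructs, dosed 24 h. Endpoint serves as background internal-marker control, fit bidirectionally versus DMSO.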

Experiment [4] in a line: ATG_AP_1_CIS: Attagene CIS-FACTORIAL HepG2 Assay for human Activator Protein 1 (AP-1) (AID 2282931). The settings on record: HepG2 Attagene cis-factorial AP-1 reporter mRNA; actives raise or lower the signal. A digest of the protocol:
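Reporter transcripts were measured 24 h after dosing by RT-PCR and capillary electrophoresis of fluorescent fragments. Cells: HepG2 carrying transfected cis-regulated reporter constructs reading endogenous factor activity. Gain or loss fitted against DMSO.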

Experiment [5] can be described thus: ATG_AP_2_CIS: Attagene CIS-FACTORIAL HepG2 Assay for human Activator Protein 2 (AP-2) (AID 2282932). The settings on record: HepG2 AP-2 cis-reporter, Attagene transcription factor profiling; actives raise or lower the signal. The method, boiled down: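 Transiently transfected HepG2 cells are exposed to chemical for 24 h. Reporter transcripts are then measured as fluorescence following RT-PCR and capillary separation, and gain- or loss-of-signal is fitted relative to DMSO.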

Experiment [6] is described as follows: ATG_BRE_CIS: Attagene CIS-FACTORIAL HepG2 Assay for human Bone Morphogenetic Protein (BMP) Response Element (BRE) (AID 2282933). The settings on record: HepG2 BMP response element reporter, Attagene transcription factor profiling; actives raise or lower the signal. A digest of the protocol:
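Endogenous transcription factor activity read in transiently transfected HepG2 cells after 24 h chemical exposure. Bidirectional curve fitting against DMSO; readout is reporter transcript level by RT-PCR with capillary electrophoresis of labelled products.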

Experiment [7] addresses Transcription factor E2F1 (Homo sapiens) (UniProt Q01094). As to the kind of experiment: ATG_E2F_CIS: Attagene CIS-FACTORIAL HepG2 Assay for human E2F Transcription Factor 1 (AID 2282935). The conditions noted are these: HepG2 Attagene cis-reporter, E2F reporter RNA transcripts; actives raise or lower the signal. A digest of the protocol:
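Fluorescent RT-PCR products, digested with HpaI for 2 h at 37 C, are separated by capillary electrophoresis. Source RNA comes from transfected HepG2 cultures treated for 24 h.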

A short description of experiment [8]: ATG_E_Box_CIS: Attagene CIS-FACTORIAL HepG2 Assay for human Enhancer Box (E-box) (AID 2282936). The conditions noted are these: HepG2 E-box cis-reporter transcription, actives raise or lower the signal. A digest of the protocol:
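Fluorescent reporter fragments separated by capillary electrophoresis gave the signal; mRNA came from HepG2 cells transfected with cis-element reporters and treated 24 h. Curves fitted bidirectionally relative to DMSO controls.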

Experiment [9] can be described thus: ATG_M_61_CIS: Attagene CIS-FACTORIAL HepG2 Assay for M61 Transcription Factor (Internal Marker) (AID 2282937). The settings on record: HepG2 Attagene CIS-FACTORIAL M61 internal marker reporter; actives raise or lower the signal. A digest of the protocol:
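Readout: fluorescent reporter mRNA fragments resolved by capillary electrophoresis after RT-PCR. Transiently transfected human HepG2 cells carried MRTU constructs reporting endogenous TF activity; 24 h chemical exposure; gain or loss of signal fitted relative to DMSO.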

A short description of experiment [10]: ATG_EGR_CIS: Attagene CIS-FACTORIAL HepG2 Assay for human Early Growth Response 1 (EGR1) (AID 2282938). The settings on record: HepG2 Attagene CIS-FACTORIAL EGR reporter mRNA; actives raise or lower the signal. A digest of the protocol:
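Read-out: fluorescent reporter-mRNA fragments resolved by capillary electrophoresis after RT-PCR, 24 h post-dose in transiently transfected HepG2. Endogenous transcription-factor activity reported via cis-element-regulated reporter units; gain or loss fitted relative to DMSO.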

The nature of experiment [11]: ATG_M_19_CIS: Attagene CIS-FACTORIAL HepG2 Assay for M19 Transcription Factor (Internal Marker) (AID 2282939). The conditions noted are these: HepG2 Attagene CIS-FACTORIAL M19 internal marker reporter; actives raise or lower the signal. The method, boiled down: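 Internal marker readout, fitted in both directions against DMSO, from HepG2 cells carrying transfected cis-element reporter constructs; RT-PCR and capillary electrophoresis of reporter mRNA after 24 h exposure.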

The nature of experiment [12]: ATG_GATA_CIS: Attagene CIS-FACTORIAL HepG2 Assay for human GATA Binding Protein (AID 2282944). The settings on record: HepG2 GATA cis-element reporter, Attagene multiplex mRNA; actives raise or lower the signal. A digest of the protocol: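 Reporter transcripts from a GATA cis-regulated unit, among multiplexed reporters in transfected HepG2 cells, were measured by RT-PCR with capillary electrophoresis after 24 h dosing. Induction or loss scored relative to DMSO.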

Experiment [13] in a line: ATG_GLI_CIS: Attagene CIS-FACTORIAL HepG2 Assay for human Zinc Finger Protein GLI1 (AID 2282945). The settings on record: HepG2, Attagene cis-factorial reporter mRNA, GLI element; actives raise or lower the signal. The method, boiled down: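 Bidirectional curve fits relative to DMSO, using reporter mRNA levels from RT-PCR plus capillary electrophoresis. Cells were HepG2 transiently carrying cis-regulated reporter constructs, harvested 24 h after dosing.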

The nature of experiment [14]: ATG_ISRE_CIS: Attagene CIS-FACTORIAL HepG2 Assay for human Interferon Regulatory Factor 1 (IRF1) binding to an Interferon-Stimulated Response Element (ISRE) (AID 2282948). The settings on record: HepG2 ISRE cis-reporter (Attagene), mRNA transcription readout; actives raise or lower the signal. A digest of the protocol:
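Read-out: fluorescent RT-PCR products resolved by capillary electrophoresis, reporting endogenous transcription factor activity via ISRE-driven reporter mRNA in transfected HepG2 cells dosed for 24 h; gain or loss fitted relative to DMSO.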

Experiment [15] is described as follows: ATG_M_32_CIS: Attagene CIS-FACTORIAL HepG2 Assay for M32 Transcription Factor (Internal Marker) (AID 2282949).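 Also: background control marker of the multiplexed CIS panel rather than a real target.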 The settings on record: HepG2 Attagene cis-factorial M32 reporter, mRNA; actives raise or lower the signal. The method, boiled down:
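Transient MRTU transfection of HepG2; 24 h compound treatment; TriZol RNA, oligo(dT) RT, reporter PCR, 6-FAM primer extension, HpaI cut, CE. Gain/loss of signal vs DMSO.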

Experiment [16] can be described thus: ATG_MRE_CIS: Attagene CIS-FACTORIAL HepG2 Assay for human Metal Responsive Element (MRE) (AID 2282954). The conditions noted are these: HepG2 MRE cis-reporter transcription, Attagene multiplex; actives raise or lower the signal. The method, boiled down:
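Multiplexed cis-reporter assay in human HepG2 liver cells, 24 h incubation with test chemical. Reporter transcripts measured by RT-PCR and capillary electrophoresis; values from bidirectional curve fitting versus DMSO.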

Experiment [17] deals with Paired box protein Pax-6 (Homo sapiens) (UniProt P26367). As to the kind of experiment: ATG_Pax6_CIS: Attagene CIS-FACTORIAL HepG2 Assay for human Paired Box 6 (PAX6) (AID 2282956). The conditions noted are these: HepG2 CIS-FACTORIAL PAX6 reporter transcription, RNA readout; actives raise or lower the signal. A digest of the protocol: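 Readout: reporter transcript fluorescence after RT-PCR and capillary electrophoresis. Cells: HepG2, transiently transfected with cis-regulated MRTUs. Exposure 24 h. Gain or loss of signal fitted bidirectionally relative to DMSO.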

Experiment [18] is described as follows: ATG_PXRE_CIS: Attagene CIS-FACTORIAL HepG2 Assay for human Pregnane X Receptor Element (PXRE) (AID 2282957). The settings on record: HepG2 Attagene CIS-FACTORIAL PXRE reporter, mRNA; actives raise or lower the signal. The method, boiled down:
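Reporter transcripts under endogenous PXR-responsive cis-regulation quantified from total RNA of transfected HepG2 cells 24 h post-dosing, via RT-PCR with fluorescent primer extension and capillary electrophoresis. Gain or loss of signal fitted against DMSO baseline.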

Experiment [19] has as its target Transcription factor Sp1 (Homo sapiens) (UniProt P08047). Description: ATG_Sp1_CIS: Attagene CIS-FACTORIAL HepG2 Assay for human Specificity Protein 1 (Sp1) (AID 2282961). The conditions noted are these: HepG2 Sp1 cis-reporter transcription, actives raise or lower the signal. The method, boiled down: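 Read-out: fluorescence of 6-FAM-labeled, HpaI-digested RT-PCR products separated by capillary electrophoresis. HepG2 cells carried transfected cis-element reporter units and were exposed to chemicals for 24 h; gain or loss of signal fitted relative to DMSO.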

In experiment [20] the target is Signal transducer and activator of transcription 3 (Homo sapiens) (UniProt P40763). Description: ATG_STAT3_CIS: Attagene CIS-FACTORIAL HepG2 Assay for human Signal Transducer and Activator of Transcription 3 (STAT3) (AID 2282963). The settings on record: HepG2, Attagene cis-factorial STAT3 reporter transcription; actives raise or lower the signal. The method, boiled down: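 Cis-factorial format: endogenous transcription factors in HepG2 drive transfected reporter units. After 24 h treatment, reporter RNA was reverse-transcribed, amplified, FAM-labelled and HpaI-digested before CE analysis; activity scored in both directions against DMSO.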

Calls of active or inactive are those of the source. The calls were made as follows: active = hit-call score of the fitted dose curve at least 0.9, where 1 is the maximum; inactive = score below 0.9.

Chain of Paired box protein Pax-6 (Homo sapiens) (P26367 whole entry, looked up): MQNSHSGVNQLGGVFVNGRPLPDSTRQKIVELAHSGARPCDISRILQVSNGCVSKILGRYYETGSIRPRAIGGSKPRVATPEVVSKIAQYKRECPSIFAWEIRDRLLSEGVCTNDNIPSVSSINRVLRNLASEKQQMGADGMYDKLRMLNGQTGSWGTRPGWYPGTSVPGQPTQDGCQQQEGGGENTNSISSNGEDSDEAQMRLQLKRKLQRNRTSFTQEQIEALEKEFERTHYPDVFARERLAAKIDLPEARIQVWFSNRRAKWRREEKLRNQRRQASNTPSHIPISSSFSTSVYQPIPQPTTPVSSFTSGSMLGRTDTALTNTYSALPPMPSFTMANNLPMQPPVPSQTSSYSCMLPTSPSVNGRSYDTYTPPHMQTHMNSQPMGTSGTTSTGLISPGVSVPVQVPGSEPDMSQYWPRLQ
Chain of CCAAT/enhancer-binding protein beta (Homo sapiens) (P17676 whole entry, looked up): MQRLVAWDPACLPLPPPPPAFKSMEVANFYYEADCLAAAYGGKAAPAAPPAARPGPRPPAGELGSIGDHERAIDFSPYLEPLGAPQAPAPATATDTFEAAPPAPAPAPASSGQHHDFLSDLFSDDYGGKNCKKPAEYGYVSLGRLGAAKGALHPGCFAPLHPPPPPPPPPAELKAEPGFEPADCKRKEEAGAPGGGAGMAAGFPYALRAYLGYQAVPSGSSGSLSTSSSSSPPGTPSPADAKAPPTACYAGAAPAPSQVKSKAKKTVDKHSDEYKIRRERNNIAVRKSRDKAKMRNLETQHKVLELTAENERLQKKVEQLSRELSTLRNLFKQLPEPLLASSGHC
Chain of Transcription factor Sp1 (Homo sapiens) (P08047 whole entry, looked up): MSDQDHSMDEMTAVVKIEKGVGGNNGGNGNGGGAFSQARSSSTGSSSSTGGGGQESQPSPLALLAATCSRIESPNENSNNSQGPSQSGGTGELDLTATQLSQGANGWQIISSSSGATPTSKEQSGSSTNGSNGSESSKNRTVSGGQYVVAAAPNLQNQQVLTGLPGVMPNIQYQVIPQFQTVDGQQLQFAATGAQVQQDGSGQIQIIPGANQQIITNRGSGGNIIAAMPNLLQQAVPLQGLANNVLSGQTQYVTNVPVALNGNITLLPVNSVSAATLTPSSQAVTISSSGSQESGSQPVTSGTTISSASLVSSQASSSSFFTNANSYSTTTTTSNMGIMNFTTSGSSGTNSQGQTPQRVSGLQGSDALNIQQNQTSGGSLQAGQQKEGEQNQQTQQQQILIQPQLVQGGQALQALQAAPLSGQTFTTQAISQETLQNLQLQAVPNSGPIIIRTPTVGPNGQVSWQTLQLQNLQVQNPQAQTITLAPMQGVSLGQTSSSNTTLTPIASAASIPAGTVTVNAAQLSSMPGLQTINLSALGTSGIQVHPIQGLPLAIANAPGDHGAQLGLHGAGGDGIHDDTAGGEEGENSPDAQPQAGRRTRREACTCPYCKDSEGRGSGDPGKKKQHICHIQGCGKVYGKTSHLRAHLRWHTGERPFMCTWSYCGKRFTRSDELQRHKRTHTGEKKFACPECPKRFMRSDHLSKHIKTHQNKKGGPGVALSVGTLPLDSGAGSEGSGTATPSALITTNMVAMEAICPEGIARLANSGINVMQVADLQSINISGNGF
Chain of Transcription factor E2F1 (Homo sapiens) (Q01094 whole entry, looked up): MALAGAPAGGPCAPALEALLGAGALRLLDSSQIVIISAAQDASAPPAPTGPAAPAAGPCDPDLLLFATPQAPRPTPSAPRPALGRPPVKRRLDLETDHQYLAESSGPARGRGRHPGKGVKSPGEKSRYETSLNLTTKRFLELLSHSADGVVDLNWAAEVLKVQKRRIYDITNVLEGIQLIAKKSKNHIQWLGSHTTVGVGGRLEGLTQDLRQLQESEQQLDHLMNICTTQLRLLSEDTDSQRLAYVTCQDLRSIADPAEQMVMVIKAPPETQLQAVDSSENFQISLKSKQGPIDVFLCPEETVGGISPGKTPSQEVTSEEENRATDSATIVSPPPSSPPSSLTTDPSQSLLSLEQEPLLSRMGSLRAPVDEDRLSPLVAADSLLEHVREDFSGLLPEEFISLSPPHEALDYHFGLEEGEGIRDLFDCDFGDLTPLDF
Chain of Signal transducer and activator of transcription 3 (Homo sapiens) (P40763 whole entry, looked up): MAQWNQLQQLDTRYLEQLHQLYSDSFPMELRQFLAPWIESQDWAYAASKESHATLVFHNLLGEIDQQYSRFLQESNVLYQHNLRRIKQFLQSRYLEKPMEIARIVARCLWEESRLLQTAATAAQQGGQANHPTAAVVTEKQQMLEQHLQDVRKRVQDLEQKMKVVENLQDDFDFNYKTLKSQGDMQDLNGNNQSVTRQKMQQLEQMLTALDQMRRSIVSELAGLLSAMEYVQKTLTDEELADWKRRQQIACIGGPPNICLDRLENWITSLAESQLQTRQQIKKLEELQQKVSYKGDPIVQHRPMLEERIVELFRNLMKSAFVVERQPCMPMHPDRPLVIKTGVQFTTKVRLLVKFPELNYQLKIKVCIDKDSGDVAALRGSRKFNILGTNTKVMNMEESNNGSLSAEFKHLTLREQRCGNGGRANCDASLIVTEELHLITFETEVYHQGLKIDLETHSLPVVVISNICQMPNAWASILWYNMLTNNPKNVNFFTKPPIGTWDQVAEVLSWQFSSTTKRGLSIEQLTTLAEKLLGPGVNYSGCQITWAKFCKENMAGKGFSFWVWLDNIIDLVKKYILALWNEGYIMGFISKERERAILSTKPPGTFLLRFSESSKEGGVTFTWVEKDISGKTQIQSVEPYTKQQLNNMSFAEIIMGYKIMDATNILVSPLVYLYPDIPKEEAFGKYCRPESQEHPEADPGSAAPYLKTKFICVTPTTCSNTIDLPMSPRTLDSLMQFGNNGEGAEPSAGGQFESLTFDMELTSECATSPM

In the case of `CCCCOC(=O)COc1ccc(Cl)cc1Cl`, the result in experiment [1], in experiment [2], in experiment [3], in [4], in experiment [5] and in experiment [6] was inactive. Also, the compound was classed as inactive in experiment [7], in [8], in experiment [9], in experiment [10], in experiment [11] and in experiment [12]. The call in experiment [13], in experiment [14], in experiment [15], in experiment [16], in experiment [17] and in experiment [18] was inactive. Further, the call in [19] and in experiment [20] was inactive.

For the compound `O=[N+]([O-])c1ccc2nc[nH]c2c1`, the call in experiment [1], in experiment [2], in [3], in experiment [4], in experiment [5] and in experiment [6] was inactive. The compound was classed as inactive in [7], in [8], in [9], in experiment [10], in [11] and in experiment [12]. Further, the call in experiment [13], in experiment [14], in experiment [15], in experiment [16], in experiment [17] and in [18] was inactive. In addition, the compound was called inactive in experiment [19] and in [20].

As usually defined, the AC50 is the concentration at which the activity in the assay is half-maximal. Turning to `c1cc[c]([Bi]([c]2ccccc2)[c]2ccccc2)cc1`, the call in [1], in experiment [2], in [3], in experiment [5], in experiment [6] and in experiment [7] was inactive. Moreover, the outcome in [8], in experiment [9], in experiment [10], in [11], in experiment [12] and in [13] was inactive. For the same compound, the compound was classed as inactive in [14], in experiment [15], in [16], in experiment [17], in experiment [19] and in experiment [20]. The AC50 in [4] is 58.1 µM (active); in experiment [18] it was 4.08 µM (active).

The record behind these values is PubChem BioAssay (EPA / NIEHS).
